# PubChem BioAssay (NCATS)
# Records with an inconclusive call do not appear. Entries that show only a call come without a potency. Active and inactive are the calls of the source. Calls come from the whole dose curve; as a rule, active = well fitted cell-killing curve with a large enough effect; inconclusive = small, poorly fitted or top-dose-only effect; inactive = flat fitted curve, though single readings scatter.
# Test: Cell Viability - LYMP2-012 (AID 982);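 note: cellular ATP by luciferase luminescence where a drop means cytotoxicity; cells exposed to compound for one day before reading; nearly all actives have a fitted effect of over 55% in size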
# Conditions: LYMP2-012 lymphoblastoid cell viability qHTS; series mostly up to 92.2 µM
# From the text: NIH Chemical Genomics Center [NCGC]
# NIH Molecular Libraries Screening Centers Network [MLSCN]
# National Institutes of Environmental Health Sciences [NIEHS]
# National Toxicology Program [NTP]
# We have developed a 1536-well cell-based assay for quantitative high throughput screening (qHTS) against a number of cell lines to determine in vitro cytotoxicity of small molecules. This particular assay uses a human lymphoblastoid cell line (LYMP2-012) purchased from Coriell Institute for Medical Research.
# NCGC Assay Protocol Summary:
# The CellTiter-Glo luminescent cell viability assay (Promega) is a homogeneous method to measure the number of viable cells in culture. The end point readout of this assay is based on quantitation of intracellular ATP, an indicator of metabolic activity, using the luciferase reaction. Luciferase catalyzes the oxidation of beetle Luciferin to oxyluciferin and light in the presence of ATP. The luminescent signal is proportional to amount of ATP present.
# Using the CellTiter-Glo luminescent cell viability assay, the amount of cellular ATP was measured in the lymphoblastoid cell line with complete culture medium following compound treatment for 24 hours. The assay was performed in opaque white Kalypsys 1536-well plates. In the screen, tetraoctylammonium bromide was used as positive control. Library compounds were measured for their ability to cause acute toxicity in the cell line, as reflected by a decrease in intracellular ATP levels, in a concentration-dependent manner. […] AC50 values were determined from concentration-response data modeled with the standard Hill equation.
# qHTS protocol for CellTiter Glo lymphoblastoid cellular assay
# [Step] [Parameter] [Value] [Description]
# 1. Reagent; 5 uL; 2500 lymphoblastoid cells/well
# 2. Time; 5 hr; 37 C incubation
# 4. Controls; 23 nL; Tetraoctylammonium bromide 6.4pM to 92 uM
# 5. Time; 24 hr; 37 C incubation
# 6. Reagent; 5 uL; CellTiter Glo reagent
# 7. Time; 30 min; Room Temperature
# 8. Detection; Luminescence; Viewlux plate reader
# Keywords: cell viability, cytotoxicity, lymphoblastoid cell line, luminescence, NTPHTS, NTPHTS_NCGC, NIEHS, DSSTox, MLSMR, MLSCN, NIH Roadmap, qHTS, NCGC
# Potency is the fitted concentration of half-maximal effect.
row,SMILES,Potency
1,CCCCCCN,inactive
2,CCC(Cl)CC(Cl)C(Cl)C(Cl)C(Cl)C(C)Cl (stereo not given),inactive
3,O=CC(=O)c1ccccc1,inactive
4,S=C(NC1CCCCC1)NC1CCCCC1,inactive
5,CC(=O)CC(=O)Nc1ccccc1,inactive
6,COc1ccc(C)cc1N,inactive
7,O=C1OC(=O)c2ccccc21,inactive
8,Cc1ccc2ccc3cccc4ccc1c2c34,inactive
9,Oc1c(Cl)cc(Cl)c(Cl)c1Cl,inactive
10,CN(C)c1ccc(Cc2ccc(N(C)C)cc2)cc1,inactive
11,COc1cc(-c2ccc(N=C=O)c(OC)c2)ccc1N=C=O,inactive
12,COc1ccc([N+](=O)[O-])cc1N,inactive
13,O=C(Cl)c1ccc([N+](=O)[O-])cc1,inactive
14,CC(=O)OCc1ccc2c(c1)OCO2,inactive
15,Cc1cccnc1,inactive
16,CC(C)OCC1CO1 (stereo not given),inactive
17,CC/C=C/C/C=C/C/C=C/CCCCCCCC(=O)OCC,39.8 µM (active)
18,c1ccc2c(c1)ccc1ccccc12,inactive
19,Nc1cc([N+](=O)[O-])ccc1O,inactive
20,c1ccc(Nc2cccc3ccccc23)cc1,inactive

row,SMILES,Potency
1,CCCCCCCCC1CO1 (stereo not given),inactive
2,CCNC(=S)NCC,inactive
3,CC(=O)c1ccc(Cl)c(Cl)c1Cl,inactive
4,Nc1cc(C(=O)O)c(O)c(S(=O)(=O)O)c1,inactive
5,c1cc2c3c(c1)ccc1cccc(c13)C2,inactive
6,CC(C)S,inactive
7,CC(=O)Nc1cccc(C)c1,inactive
8,C=CC(=O)OCCCCCCOC(=O)C=C,39.8 µM (active)
9,Nc1ccc(N=Nc2ccccc2)c(N)c1,inactive
10,CC(CCC(=O)O)(c1ccc(O)cc1)c1ccc(O)cc1,inactive
11,C=C(C#N)C(=O)OCC,inactive
12,c1c[nH]cn1,inactive
13,CC(=O)OC(C(=O)c1ccccc1)c1ccccc1 (stereo not given),inactive
14,c1ccncc1,inactive
15,Oc1cc2c(cc1O)[C@H]1c3ccc(O)c(O)c3OC[C@@]1(O)C2,25.1 µM (active)
16,C=CC(C)(O)CCCC(C)CCCC(C)CCCC(C)C (stereo not given),inactive
17,CCN(CC)c1ccc2c(C)cc(=O)oc2c1,inactive
18,Nc1ccc2c(c1)C(=O)c1ccccc1C2=O,inactive
19,c1ccc(SCCSc2ccccc2)cc1,inactive
20,C/C=C/C=C/C=O,31.6 µM (active)
